Data: article PMC7862700, “An all-to-all approach to the identification of sequence-specific readers for epigenetic DNA modifications on cytosine”

Key:
Test in all cases: DAPPL (digital affinity profiling via proximity ligation, sequencing); 10 mM Tris-HCl pH 7.5, 50 mM NaCl, 1 mM DTT, 4% glycerol, room temperature, 30 min; GST-TFs on glutathione beads, 16-mer random dsDNA library, 0.1% formaldehyde crosslink after washing; high values mean tight binding
Settings in all cases: protein: recombinant; tags: N-terminal GST; dsDNA, one strand shown
FLI1 = target: T1, FLI1 (Homo sapiens, UniProt Q01543 1-452)
T1 sequence: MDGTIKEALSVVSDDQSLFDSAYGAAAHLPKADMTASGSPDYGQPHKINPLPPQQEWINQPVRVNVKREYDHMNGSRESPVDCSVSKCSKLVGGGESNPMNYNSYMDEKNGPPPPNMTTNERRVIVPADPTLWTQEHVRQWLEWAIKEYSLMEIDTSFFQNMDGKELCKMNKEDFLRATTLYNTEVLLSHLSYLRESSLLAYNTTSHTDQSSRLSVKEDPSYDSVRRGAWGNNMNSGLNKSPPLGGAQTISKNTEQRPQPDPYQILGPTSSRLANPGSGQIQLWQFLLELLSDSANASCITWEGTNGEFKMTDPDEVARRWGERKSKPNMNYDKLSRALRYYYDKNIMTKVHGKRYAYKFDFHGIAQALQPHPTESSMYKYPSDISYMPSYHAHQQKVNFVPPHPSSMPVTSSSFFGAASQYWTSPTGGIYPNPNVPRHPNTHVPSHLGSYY
Outline: (§1)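 Human transcription factors fused to GST were expressed in yeast, captured on glutathione beads, given DNA barcodes and pooled with a GST-only negative control. Pools were incubated with 200 nmole of a 16-mer random double-stranded DNA library in Tris/NaCl/DTT/glycerol buffer at room temperature for 30 min. They were then washed, crosslinked with 0.1% formaldehyde, proximity-ligated (BsaI/T4 ligase, 1 h, 37 °C), PCR-amplified and sequenced on an Illumina NextSeq500. Binding signal is each 6-mer's read frequency for a factor divided by its frequency for the GST control.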

ELK1 = target: T2, ELK1 (Homo sapiens, UniProt P19419 1-428)
T2 sequence: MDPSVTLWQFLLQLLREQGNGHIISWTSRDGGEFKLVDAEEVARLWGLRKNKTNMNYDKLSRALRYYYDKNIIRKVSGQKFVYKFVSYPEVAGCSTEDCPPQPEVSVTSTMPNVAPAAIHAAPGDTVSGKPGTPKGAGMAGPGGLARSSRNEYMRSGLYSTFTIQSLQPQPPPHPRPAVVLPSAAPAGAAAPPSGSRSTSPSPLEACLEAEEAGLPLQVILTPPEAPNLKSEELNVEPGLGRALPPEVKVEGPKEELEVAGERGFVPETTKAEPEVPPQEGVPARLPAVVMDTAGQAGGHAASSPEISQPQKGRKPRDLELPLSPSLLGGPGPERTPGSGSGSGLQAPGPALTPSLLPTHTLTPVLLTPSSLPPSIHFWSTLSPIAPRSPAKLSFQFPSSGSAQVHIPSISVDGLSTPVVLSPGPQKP
Outline: as §1

GABPA = target: T3, GABPA (Homo sapiens, UniProt Q06546 1-454)
T3 sequence: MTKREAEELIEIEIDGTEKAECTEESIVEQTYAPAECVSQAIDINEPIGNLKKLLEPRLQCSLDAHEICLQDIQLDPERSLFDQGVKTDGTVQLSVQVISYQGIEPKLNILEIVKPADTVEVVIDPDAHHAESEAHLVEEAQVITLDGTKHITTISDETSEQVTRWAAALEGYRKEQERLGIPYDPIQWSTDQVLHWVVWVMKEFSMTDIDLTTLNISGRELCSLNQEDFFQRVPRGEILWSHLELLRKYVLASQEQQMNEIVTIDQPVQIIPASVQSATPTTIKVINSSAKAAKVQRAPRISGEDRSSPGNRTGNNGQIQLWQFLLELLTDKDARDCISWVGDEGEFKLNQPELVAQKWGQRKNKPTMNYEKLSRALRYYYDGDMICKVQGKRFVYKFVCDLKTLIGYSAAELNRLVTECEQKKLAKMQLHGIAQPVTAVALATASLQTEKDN
Outline: as §1

ERG = target: T4, ERG (Homo sapiens, UniProt P11308 1-479)
T4 sequence: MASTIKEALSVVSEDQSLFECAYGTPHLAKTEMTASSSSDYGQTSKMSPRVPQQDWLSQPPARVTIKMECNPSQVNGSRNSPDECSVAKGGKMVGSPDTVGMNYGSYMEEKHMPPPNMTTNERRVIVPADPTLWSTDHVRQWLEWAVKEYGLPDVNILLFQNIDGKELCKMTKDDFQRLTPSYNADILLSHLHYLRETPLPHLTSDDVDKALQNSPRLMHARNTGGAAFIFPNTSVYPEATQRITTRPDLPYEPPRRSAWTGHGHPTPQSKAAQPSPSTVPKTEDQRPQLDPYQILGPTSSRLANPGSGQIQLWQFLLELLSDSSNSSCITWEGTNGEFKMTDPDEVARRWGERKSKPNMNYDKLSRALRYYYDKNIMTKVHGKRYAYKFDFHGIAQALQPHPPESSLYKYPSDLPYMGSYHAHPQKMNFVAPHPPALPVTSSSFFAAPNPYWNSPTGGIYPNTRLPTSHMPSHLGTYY
Outline: as §1

ELF1 = ELF1 (Homo sapiens, UniProt P32519 1-619)
Outline: as §1

EHF = target: T5, EHF (Homo sapiens, UniProt Q9NZC4 1-300)
T5 sequence: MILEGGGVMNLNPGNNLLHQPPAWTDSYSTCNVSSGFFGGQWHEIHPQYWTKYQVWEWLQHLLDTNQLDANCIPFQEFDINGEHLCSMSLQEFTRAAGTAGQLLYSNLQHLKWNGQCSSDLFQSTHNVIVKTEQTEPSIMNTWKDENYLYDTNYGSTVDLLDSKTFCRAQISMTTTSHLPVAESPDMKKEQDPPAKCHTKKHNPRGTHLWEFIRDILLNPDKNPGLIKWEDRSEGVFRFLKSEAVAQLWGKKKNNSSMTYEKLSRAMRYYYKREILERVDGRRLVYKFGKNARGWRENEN
Outline: as §1

SPI1 = SPI1 (Homo sapiens, UniProt P17947 1-270)
Outline: as §1

SPIB = SPIB (Homo sapiens, UniProt Q01892 1-262)
Outline: as §1

ELK3 = target: T6, ELK3 (Homo sapiens, UniProt P41970 1-407)
T6 sequence: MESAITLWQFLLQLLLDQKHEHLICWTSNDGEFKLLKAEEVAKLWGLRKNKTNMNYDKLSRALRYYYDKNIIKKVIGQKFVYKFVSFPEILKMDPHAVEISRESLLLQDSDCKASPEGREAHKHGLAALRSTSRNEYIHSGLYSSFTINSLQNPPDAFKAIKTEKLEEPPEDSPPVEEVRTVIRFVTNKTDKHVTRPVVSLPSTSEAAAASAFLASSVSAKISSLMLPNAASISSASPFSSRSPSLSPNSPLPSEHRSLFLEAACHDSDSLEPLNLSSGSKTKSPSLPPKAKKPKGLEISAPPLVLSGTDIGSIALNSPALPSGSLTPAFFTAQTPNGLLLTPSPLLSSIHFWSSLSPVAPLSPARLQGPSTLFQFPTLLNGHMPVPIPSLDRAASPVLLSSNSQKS
Outline: as §1

Sequence of ELF1 (P32519 whole entry): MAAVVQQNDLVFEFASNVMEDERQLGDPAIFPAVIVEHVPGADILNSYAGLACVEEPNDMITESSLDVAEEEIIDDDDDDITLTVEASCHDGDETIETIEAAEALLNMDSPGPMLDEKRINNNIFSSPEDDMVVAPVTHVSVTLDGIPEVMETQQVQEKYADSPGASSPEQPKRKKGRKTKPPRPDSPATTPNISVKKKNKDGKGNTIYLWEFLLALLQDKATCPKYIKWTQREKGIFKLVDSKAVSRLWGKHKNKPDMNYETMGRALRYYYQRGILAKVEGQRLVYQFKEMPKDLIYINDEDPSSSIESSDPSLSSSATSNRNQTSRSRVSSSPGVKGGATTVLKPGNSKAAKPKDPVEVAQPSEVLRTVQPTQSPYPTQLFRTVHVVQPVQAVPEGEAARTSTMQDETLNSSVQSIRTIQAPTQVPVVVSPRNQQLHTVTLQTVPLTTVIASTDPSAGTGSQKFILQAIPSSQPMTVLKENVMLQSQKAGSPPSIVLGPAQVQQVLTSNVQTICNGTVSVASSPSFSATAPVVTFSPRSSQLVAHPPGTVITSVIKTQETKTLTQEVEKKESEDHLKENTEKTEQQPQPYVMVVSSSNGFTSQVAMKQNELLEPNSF
Sequence of SPIB (Q01892 whole entry): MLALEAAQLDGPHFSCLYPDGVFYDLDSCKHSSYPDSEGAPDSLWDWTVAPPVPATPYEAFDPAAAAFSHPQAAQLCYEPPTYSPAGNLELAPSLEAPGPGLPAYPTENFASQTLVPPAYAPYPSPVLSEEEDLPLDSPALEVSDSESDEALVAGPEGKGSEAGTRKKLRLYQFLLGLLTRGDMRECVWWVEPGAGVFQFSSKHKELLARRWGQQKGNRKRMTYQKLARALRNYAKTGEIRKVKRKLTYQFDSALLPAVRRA

## ATTATA
FLI1
  binding signal: 1.24 fold enrichment (6-mer frequency, TF over GST control)
ELK1
  binding signal: 1.32 fold enrichment (6-mer frequency, TF over GST control)
GABPA
  binding signal: 1.21 fold enrichment (6-mer frequency, TF over GST control)
ERG
  binding signal: 1.25 fold enrichment (6-mer frequency, TF over GST control)
ELF1
  binding signal: 1.31 fold enrichment (6-mer frequency, TF over GST control)
EHF
  binding signal: 1.29 fold enrichment (6-mer frequency, TF over GST control)
SPI1
  binding signal: 1.2 fold enrichment (6-mer frequency, TF over GST control)
SPIB
  binding signal: 1.37 fold enrichment (6-mer frequency, TF over GST control)
ELK3
  binding signal: 1.28 fold enrichment (6-mer frequency, TF over GST control)
